Growth data for seven molecules are collected here from PubChem BioAssay (NCI).

The panel holds about 83,000 compounds, 20% with a hit somewhere; the sample as a whole holds those more often.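 Compound tested at a single concentration for 48 hours in 96-well plates; a percent growth value below 10 was scored as active.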 A number with no mark means an inactive call. Calls of active or inactive are those of the source.

Test systems include NCI-H23 lung; NCI-H226 lung; NCI-H322M lung; HOP-62 NSCLC; NCI-H460 lung; HOP-92 NSCLC; NCI-H522 lung; A549/ATCC NSCLC; 786-0 renal; COLO 205 colon; DU-145 prostate; K-562 leukemia; MALME-3M melanoma; MDA-MB-231 breast; RXF 393 renal; SF-268 CNS; SF-295 CNS; SF-539 CNS; UACC-257 melanoma; M14 melanoma.
Common to all, as to experiment: NCI-60 one-dose screen, 48 h (100 = growth as untreated, 0 = no growth, -100 = all killed)
What all share (conditions): 10 µM unless noted

As to `C=C(C[n+]1ccccc1)[C@@H]1CC[C@]2(C(=O)OC)CC[C@]3(C)[C@H](CC[C@@H]4[C@@]5(C)CC[C@H](O)C(C)(C)[C@@H]5CC[C@]43C)[C@@H]12`, the growth in the assay on NCI-H23 lung was 97.4%; with NCI-H226 lung, 89.5%; with NCI-H322M lung, 101%; in the assay on HOP-62 NSCLC, 93.5%; with NCI-H460 lung it was 105%; in the assay on HOP-92 NSCLC, 82.9%. Besides, the growth in the assay on NCI-H522 lung was 78%; with A549/ATCC NSCLC, 105%; with 786-0 renal, 102%; in the assay on COLO 205 colon, 102%; with DU-145 prostate, 114%; in the assay on K-562 leukemia, 95.7%. The growth was 103% in the assay with MALME-3M melanoma; 114% in the assay with MDA-MB-231 breast; 106% with RXF 393 renal; 97% in the assay with SF-268 CNS; 103% in the assay with SF-295 CNS; 91.2% with SF-539 CNS. Moreover, the growth is 100% with UACC-257 melanoma and 102% in the assay on M14 melanoma.
With `CCCCCn1cnc2c(=S)nc[nH]c21`, the growth is 102% with NCI-H23 lung; 110% in the assay on NCI-H226 lung; 121% with NCI-H322M lung; 110% in the assay with HOP-62 NSCLC; 98.5% with NCI-H460 lung; 101% in the assay on HOP-92 NSCLC. Moreover, the growth is 90% with NCI-H522 lung; 118% in the assay on A549/ATCC NSCLC; 106% with 786-0 renal; 105% in the assay with COLO 205 colon; 124% with DU-145 prostate; 97.9% in the assay with K-562 leukemia. The growth with MALME-3M melanoma is 111%; in the assay with MDA-MB-231 breast, 131%; with RXF 393 renal, 160%; in the assay with SF-268 CNS, 124%; in the assay on SF-295 CNS, 119%; in the assay with SF-539 CNS, 91%. For the same molecule, the values for the growth in the assay with UACC-257 melanoma and in the assay with M14 melanoma were 131% and 120%, respectively.
Turning to `CCCCCCCCCCCCCCCCCCNC(=O)[C@H]1CSC(c2ccc(F)c(OC)c2)N1` (stereo not given in full), the growth in the assay with NCI-H23 lung was 5.24% (active); in the assay on NCI-H226 lung, -69% (active); in the assay with NCI-H322M lung it was -22.2% (active); in the assay on HOP-62 NSCLC, -97.6% (active); in the assay on NCI-H460 lung, -77.7% (active); with HOP-92 NSCLC it was -5.83% (active). Also, the growth in the assay on NCI-H522 lung was 7.12% (active); with A549/ATCC NSCLC, -12.9% (active); with 786-0 renal it was -10.6% (active); with COLO 205 colon, 20.1%; in the assay with DU-145 prostate, 26.5%; in the assay on K-562 leukemia, -56.3% (active). In addition, the growth is -91.2% (active) in the assay on MALME-3M melanoma; -83.4% (active) in the assay with MDA-MB-231 breast; -93.6% (active) in the assay on RXF 393 renal; -69.9% (active) in the assay on SF-268 CNS; 30.8% with SF-295 CNS; -61.9% (active) with SF-539 CNS. The growth in the assay with UACC-257 melanoma is -61.7% (active); in the assay with M14 melanoma, -90.8% (active).
Turning to `Brc1cccc(-c2nc(-c3ccc4c(c3)OCCO4)co2)c1`, the growth in the assay on NCI-H23 lung is 71.3% [25 µM]; in the assay on NCI-H226 lung, 78.2% [25 µM]; with NCI-H322M lung it was 90.7% [25 µM]; in the assay on HOP-62 NSCLC, 57.9% [25 µM]; in the assay with NCI-H460 lung, 25.2% [25 µM]; in the assay with HOP-92 NSCLC, 80.4% [25 µM]. The growth is 24.5% [25 µM] with NCI-H522 lung; 56.3% [25 µM] with A549/ATCC NSCLC; 78% [25 µM] in the assay with 786-0 renal; 50.5% [25 µM] with COLO 205 colon; 88.2% [25 µM] in the assay with DU-145 prostate; 18.5% [25 µM] with K-562 leukemia. In addition, the growth with MALME-3M melanoma is 50.2% [25 µM]; in the assay with MDA-MB-231 breast, 47.5% [25 µM]; in the assay with RXF 393 renal, 66.2% [25 µM]; with SF-268 CNS, 73.6% [25 µM]; in the assay with SF-295 CNS, 52.4% [25 µM]; with SF-539 CNS, 52.2% [25 µM]. For the same molecule, the growth in the assay on UACC-257 melanoma was 87.3% [25 µM]; in the assay on M14 melanoma it was 46% [25 µM].
Take `CC(=O)OC1Oc2cc(C)c(C)cc2-c2oc(=O)c(-c3cc4ccc(N(C)C)cc4oc3=O)cc21` (stereo not given): the growth with NCI-H23 lung was 46.9%; in the assay on NCI-H226 lung, 59.2%; with NCI-H322M lung, 78.9%; in the assay on HOP-62 NSCLC, 82%; in the assay on NCI-H460 lung it was 65.4%; in the assay with HOP-92 NSCLC it was 77.8%. Further, the growth with NCI-H522 lung was 60.5%; with A549/ATCC NSCLC, 70.5%; with 786-0 renal, 74.1%; in the assay on COLO 205 colon, 96.4%; in the assay with DU-145 prostate it was 85.8%; in the assay on K-562 leukemia it was 11.4%. Further, the growth in the assay on MALME-3M melanoma is 68.1%; with MDA-MB-231 breast it was 75.8%; with RXF 393 renal, 45.9%; in the assay on SF-268 CNS, 84.8%; in the assay on SF-295 CNS, 54.9%; in the assay with SF-539 CNS, 81.4%. In addition, the growth was 73.4% with UACC-257 melanoma and 86.7% with M14 melanoma.
For the molecule `COc1ccc(-n2c(C)nc3c(c(C)nn3-c3ccccc3)c2=O)cc1`, the growth with NCI-H23 lung was 18.4%; in the assay with NCI-H226 lung, 51.3%; in the assay on NCI-H322M lung it was 49.9%; in the assay on HOP-62 NSCLC, 34.4%; in the assay with NCI-H460 lung, 3.74% (active); in the assay with HOP-92 NSCLC, 27.6%. Further, the growth in the assay with NCI-H522 lung is -14% (active); in the assay with A549/ATCC NSCLC, 16.3%; with 786-0 renal it was 27.4%; with COLO 205 colon, -45.6% (active); in the assay on DU-145 prostate, 0.999% (active); with K-562 leukemia it was 8.9% (active). The growth in the assay with MALME-3M melanoma is 63.7%; in the assay on MDA-MB-231 breast, 31.9%; in the assay on RXF 393 renal, 19.7%; in the assay with SF-268 CNS, 30.3%; in the assay with SF-295 CNS it was 3.34% (active); with SF-539 CNS it was -1.28% (active). Besides, the growth in the assay with UACC-257 melanoma was 60%; with M14 melanoma, 10.4%.
As for `COc1ccc(-c2cc(-c3ccc(N(C)C)cc3)nc(NC(=O)c3ccncc3)n2)cc1`, the growth is 91.8% in the assay on NCI-H23 lung; 82.6% in the assay on NCI-H226 lung; 87.8% with NCI-H322M lung; 103% in the assay on HOP-62 NSCLC; 99.7% in the assay on NCI-H460 lung; 62.8% with HOP-92 NSCLC. The growth with NCI-H522 lung was 90.7%; with A549/ATCC NSCLC, 93.7%; in the assay on 786-0 renal, 97.1%; in the assay on COLO 205 colon, 111%; in the assay on DU-145 prostate it was 102%; in the assay on K-562 leukemia, 95%. The growth in the assay with MALME-3M melanoma is 119%; in the assay on MDA-MB-231 breast it was 111%; with RXF 393 renal it was 87.3%; in the assay on SF-268 CNS, 98.1%; in the assay with SF-295 CNS it was 105%; in the assay with SF-539 CNS, 96.8%. In addition, the figures for the growth in the assay on UACC-257 melanoma and in the assay on M14 melanoma were 108% and 104%, respectively.
